# Source: PubChem BioAssay
# How the values were obtained:
# [1] = NFkB reporter suppression in cystic fibrosis bronchial cells – cell-based, uHTS hits, panel, cytotoxicity readout, dose response (AID 624344); settings: CF bronchial epithelial cells, PAF-induced NFkB reporter inhibition, with PAF, run 1; at 79 µM (top of the series) unless noted
# [2] = as above; settings: CF bronchial epithelial cells, PAF-induced NFkB reporter inhibition, with PAF, run 2; at 79 µM (top of the series) unless noted
SMILES,inhibition [1],inhibition [2]
O=[N+]([O-])c1ccc(O)c(C2CCCCC2)c1,117%,103%
COc1cccc(N2CCN(c3c(C#N)c(C(F)(F)F)nn3C)CC2)c1,111%,94.2%
Cc1cccc(NS(=O)(=O)c2ccc(-c3cnc(C4CC4)o3)cc2)c1C,105%,107%
C[C@H](CO)N1C[C@H](C)[C@@H](CN(C)C(=O)Nc2ccc3c(c2)OCO3)Oc2c(NC(=O)Nc3ccc(C(F)(F)F)cc3)cccc2C1=O,113%,105%
Cc1cccc(C(=O)N2[C@@H](C(C)C)COc3cc(Br)ccc3S2(=O)=O)c1,102%,93.6%
CC(C)CNC(=O)c1coc(=O)c(Br)c1,86%,63.6%
CCCCCc1cc(O)c2c(C)cc(=O)oc2c1,112%,99.4%
O=C(CC12CC3CC(CC(C3)C1)C2)Nc1nncs1,105%,100%
O=[N+]([O-])c1cccc(/C=N/Nc2cc(N3CCOCC3)ncn2)c1,116%,102%
CCN1CCN(Cc2ccc(NC(=O)c3ccc(C)c(NC(=O)c4ccc5n[nH]nc5c4)c3)cc2C(F)(F)F)CC1,101%,111%
COc1ccc(-n2cc(-c3ccccc3)c3c(N4CC(C)OC(C)C4)ncnc32)cc1 (stereo not drawn),102%,102%
Cc1nc2sc(C(N)=O)c(N)c2c2c1CCCC2,116%,104%
Cc1c(Cl)cccc1NC(=O)CSc1nc2ncc(Cl)cc2[nH]1,98.5% [at 19.8 µM],98.7%
CCN1CCN(Cc2ccc(NC(=O)c3ccc(C)c(NC(=O)c4cc(-c5ccc(Br)cc5)n[nH]4)c3)cc2C(F)(F)F)CC1,102%,112%
COc1cc(C(=O)c2cc3c(cc2C)OCO3)cc(OC)c1OC,48.2%,51.8%
O=C(CCC1COc2ccccc2O1)Nc1ccc(Cl)cn1 (stereo not drawn),104%,112%
C=CC(=O)Nc1cccc(Oc2ncnc3[nH]cc(-c4cnc5ccccc5c4)c23)c1,102%,109%
C=CCOc1c(OC)cc(/C=N/Nc2cccc(C(=O)O)c2)c(Br)c1Br,103%,105%
O=C(NCCCSc1ccccc1)c1cc(Br)ccc1O,110%,103%
Cc1nc([N+](=O)[O-])c(Sc2nc3ccccc3n2C)n1Cc1ccccc1,101%,115%
Cc1ccc2nc(SCC(=O)Nc3cc(C(F)(F)F)ccc3N3CCOCC3)[nH]c2c1,81.3%,48.5%
O=S(=O)(Nc1ccc(Cl)cc1NS(=O)(=O)c1ccccc1)c1ccccc1,114%,85.8%
COc1ccc(-c2csc(/C(C#N)=C\c3ccc(O)c([N+](=O)[O-])c3)n2)cc1OC,97.7%,102%
COc1cccc(Nc2ncnc3ccc(Br)cc23)c1,119%,105%
CC(=O)c1c(C)n(-c2ccccc2)c2ccc(O)cc12,90.8%,91.5%
CC(=O)c1c(C)n(-c2ccc(C)cc2C)c2ccc(O)cc12,106%,64%
OCCN1CCN(c2ncnc3ccc(Br)cc23)CC1,95.4%,107%

SMILES,inhibition [1],inhibition [2]
ON=C1c2ccccc2-c2cc(Br)ccc21,117%,106%
O=C1N(c2ccccc2C(F)(F)F)O[C@]1(c1ccccc1)C1CCCCC1,90.7%,98.7%
O=C(CCl)N(Cc1cc(=O)[nH]c2ccccc12)c1ccccc1,68.3%,83.6%
CCOC(=O)/C=c1/s/c(=C\c2c(OC)ccc3ccccc23)c(=O)n1CC(=O)NCC1CCCO1 (stereo not drawn),-195%,46.6% [at 39.5 µM]
CC(=O)Oc1c(Cl)cc(N(C(C)=O)S(=O)(=O)c2ccccc2)c2ccccc12,89.7%,108%
Cc1ccc(Cl)cc1-c1cc(C(=O)NCc2cc(C(F)(F)F)cc(C(F)(F)F)c2)[nH]n1,84.9%,96.5%
Cc1nnc(SCC(=O)N2CCC(c3noc4ccc(F)cc34)CC2)s1,101%,112%
Cc1ccnc(NC(=O)CCCOc2cc(=O)n(C)c3ccccc23)c1,105%,112%
Nc1nc(N)nc(-c2cc([N+](=O)[O-])ccc2O)n1,76.3%,66.7%
NS(=O)(=O)c1ccc(CCNC(=O)c2ccc(C#CC3(O)CCCCC3)cc2)cc1,105%,102%
COc1ccc(-c2cc(=O)oc3cc(O)ccc23)cc1,105%,103%
C=CCN1c2ccccc2Sc2cnccc21,105%,116%
C=CC[C@@H](CC(=O)N(CCO)Cc1ccccc1)C(=O)NC[C@H](OC(=O)[C@@H](CC=C)Cc1ccc(F)cc1)c1ccccc1,110%,102%
O=C(NCc1ccco1)c1nc2c(nnn2Cc2ccccc2Cl)c(=O)[nH]1,115%,107%
Cc1cc(C)cc(NS(=O)(=O)c2ccc(-c3cnc(C4CC4)o3)cc2)c1,110%,106%
CCN(c1ccc(OC)cc1)c1ncnc2nc[nH]c12,108%,98%
O=C(c1nnsc1S(=O)c1ccc(Cl)cc1)N1CCOCC1 (stereo not drawn),95.6%,110% [at 19.8 µM]
O=C(Nc1cccc(-c2cnc3ccccc3n2)c1)c1cccc(NC(=O)c2ccco2)c1,98.6%,96.6%
O=c1c(O)c(-c2ccccc2)oc2cc(O)cc(O)c12,103%,106%
O=C(NCc1cccnc1)/C(=C\c1ccc(-c2cccc(Cl)c2)o1)S(=O)(=O)c1ccccc1,101%,99.2%
O=C(COC(=O)c1ccc2[nH]c3c(c2c1)CCCC3)Nc1ccccc1Cl,65.7%,69.7%
CC1(Cc2ccc(F)cc2)C(=O)Nc2ccc(-c3cccnc3)cc21 (stereo not drawn),98.2%,108%
Cc1c(C(=O)OC2CCCC2)[nH]c2c1C(=O)CC(c1ccco1)C2 (stereo not drawn),29%,115%
Cc1ccc(S(=O)(=O)/N=C(\CCl)N2CCOCC2)cc1,110%,102%
Cc1c(-c2ccccc2)oc2c(C(=O)N3CCN(c4ccc([N+](=O)[O-])cc4)CC3)cccc2c1=O,105%,93.8%
Cc1ccc2c(c1)C(=O)C(=O)N2Cc1ccc(C(F)(F)F)cc1,111%,100%
COc1ccc(OC)c(C2CC(=O)c3c([nH]c(C(=O)OC(C)C)c3C)C2)c1 (stereo not drawn),51.7%,64.2%

SMILES,inhibition [1],inhibition [2]
CNc1ccc2ncc(-c3cccc(C(=O)N(C)C)c3)n2n1,111%,106%
C/C=C/COC(=O)c1[nH]c2c(c1C)C(=O)CC(c1ccco1)C2 (stereo not drawn),106%,92.9%
CC1CCCCN1c1ncnc(N)c1[N+](=O)[O-] (stereo not drawn),113%,103%
COc1ccc(COC(=O)C2=C(C)NC(=O)NC2c2ccc(OC)cc2)cc1 (stereo not drawn),76.8%,78%
CCC(=NCCc1c(C)[nH]c2ccc(C)cc12)C1=C(O)CC(c2ccccc2)CC1=O (stereo not drawn),82.1%,92%
COc1ccc(C2CNC(=O)C2)cc1OC1CCCC1 (stereo not drawn),84.8%,81.6%
COc1ccc(C(=O)N[C@H](C(=O)Nc2nc3ccccc3[nH]2)C(C)C)cc1,99.8%,102%
COC(=O)N1C(=O)[C@@](c2ccc(OC)cc2)(C(C)C)N1C(=O)OC,101%,102%
CCOCC(=O)NC1CCc2cc(OC(=O)COCC)c(OC)c(OC)c2-c2ccc(SC)c(=O)cc21 (stereo not drawn),45.7%,85.3%
Cc1cccc(NC(=O)c2cc(-c3ccc(C)s3)nc3ccccc23)n1,98.5%,95.4%
Cc1nn(-c2nccs2)c2c1C(=O)CC(C)(C)C2Br (stereo not drawn),108%,115%
CCCCCCc1cc2cc(C(=O)Nc3ccccc3OC)c(=O)oc2cc1O,2.45%,66.2%
COC(=O)c1c(C)n(-c2ccc(OC)cc2)c2ccc(O)cc12,103%,94.9%
O=C(O)/C=C/c1ccc2c(-c3ccccc3)onc2c1,113%,105%
O=C(Nc1ccccc1)c1cc2ccccc2c(=O)s1,50.8%,85.2%
Cc1ccc(NC(=O)CSc2ncnc3ccccc23)cc1S(=O)(=O)N1CCOCC1,110%,98.4%
Cc1ccc(S(=O)(=O)Nc2ccc3cc([N+](=O)[O-])ccc3c2[N+](=O)[O-])cc1,109%,101%
O=C(OC1CCOC1=O)c1ccccc1C(=O)c1ccc(Cl)c([N+](=O)[O-])c1 (stereo not drawn),98.5%,105%
Cc1ccsc1CN(C)c1ncnc2ccc(-c3ccoc3)cc12,91.6%,93.8%
CC(=O)c1ccc(NC(=O)Nc2ccc3c(c2)N(C)C(=O)CS3)cc1,98.3%,106% [at 19.8 µM]
Cc1cc(C)nc(Sc2ncnc(N)c2[N+](=O)[O-])n1,96.2%,88.9%
CC(=O)c1ccc(-c2cnc3c(NC=O)cc(-c4ccc(C(=O)NC5CC5)cc4)cn23)cc1,99.5%,104%
O=[N+]([O-])c1ccc(Oc2ccc(F)cc2)c2ccncc12,99.2%,97.3%
CCC1(O)C(=O)OCc2c1cc1n(c2=O)Cc2cc3cc(O)ccc3nc2-1 (stereo not drawn),106%,88.8%
Cc1nnc(Sc2nc3ccccc3o2)c2ccccc12,98.3%,107%
